tim23-1 inh: growth inhibitors of tim23-1 mutant yeast, primary screen, luminescence, uHTS | actives 1.3% (n = 330,000) | S. cerevisiae tim23-1 growth, BacTiter-Glo luminescence, 24 h | inhibition, % at 20 µM;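 active means growth inhibition of the mutant yeast at or above 50%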;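 further: temperature-sensitive mutant grown at 25 °C; plate controls were DMSO-treated mutant yeast for no effect and medium wells lacking yeast for full effect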
NALP3 yeast inh: NALP3 inflammasome inhibitors in reconstituted yeast, primary screen, luminescence, uHTS. Yeast reconstituted NLRP3/ASC/caspase-1, beta-gal luminescence, 24 h. inhibition, % at 10 µM. actives 0.39% (n = 330,000). AID 2825, 2010;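 active means inhibition of 50% or more; inactive means inhibition below 50%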;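 further: plate controls were induced DMSO wells for no effect and uninduced yeast grown without galactose for full effect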
tim10-1 inh: growth inhibitors of tim10-1 mutant yeast, primary screen, luminescence, uHTS. actives 2.2% (n = 330,000). AID 463190, 2010. inhibition, % at 20 µM. S. cerevisiae tim10-1 ts strain growth, BacTiter-Glo, 24 h;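 active means inhibition of at least 40%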;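 further: mutant grown at 25 °C; 0% = DMSO wells with yeast and 100% = wells holding no yeast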
NALP1 inh: NALP1 inflammasome inhibitors in reconstituted yeast, colorimetric, S. cerevisiae, triplicate retest | S. cerevisiae NALP1/ASC/caspase-1 growth, X-gal OD620, 72 h | inhibition, % at 10 µM | actives 0.61% (n = 280,000) | AID 2071, 2009; in the data active means inhibition mostly above about 24%, no sharp cut-off; inactive means mostly below about 32%
TIM10 inh: growth inhibitors of isogenic TIM10 control yeast, primary screen, counter-screen for tim10-1 yeast inhibitor project, luminescence, uHTS; S. cerevisiae TIM10 strain growth, BacTiter-Glo luminescence, 24 h; inhibition, % at 10 µM; actives 1.4% (n = 330,000); AID 463195, 2010;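 active means inhibition of 40% or more at the single tested concentration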;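 further: wild-type TIM10 isogenic control strain grown at permissive 25 °C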
SKKanGAS inh: S. pyogenes SKKanGAS growth inhibitors in kanamycin, primary screen, streptokinase expression inhibitor project, SKKanGAS strain, BacTiter-Glo luminescence. 6 h. inhibition, % at 7.5 µM. actives 1.3% (n = 300,000). AID 1662, 2009;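 active means mean replicate score, as percent of positive control median, at least 50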;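 further: strain carries kanamycin resistance gene driven by streptokinase promoter and grows in 40 µg/ml kanamycin; loss of luminescence reflects streptokinase promoter inhibition or plain growth inhibition; 0% = median of DMSO wells and 100% = positive control at its reference dose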
tim10-1 confirm: growth inhibitors of tim10-1 mutant yeast, confirmation, single concentration, luminescence, S. cerevisiae; shares compounds with tim10-1 inh; S. cerevisiae tim10-1 ts strain growth, BacTiter-Glo, 24 h; inhibition, % at 20 µM; actives 56% (n = 7,400); AID 463213, 2010;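 active means inhibition of yeast growth at or above a set limit in either of two repeat tests at 20 µM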;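 further: tim10-1 mutant grown at permissive 25 °C to find synthetic lethal compounds; 0% = DMSO yeast wells and 100% = medium wells without yeast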
TIM10 conf: growth inhibitors of wild-type TIM10 yeast, confirmation, counter-screen for tim10-1 synthetic lethality project, single concentration, luminescence, S. cerevisiae; actives 63% (n = 4,600); shares compounds with TIM10 inh; AID 463215, 2010; inhibition, % at 10 µM; S. cerevisiae tim10 strain growth, BacTiter-Glo luminescence, 24 h;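 active means inhibition of yeast growth at or above a set limit in either of two replicates at 10 µM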;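 further: this counterscreen used the strain with wild-type TIM10; 0% = yeast with DMSO and 100% = medium wells lacking yeast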
An asterisk follows results filed as active; · = not tested or not shown. Most compounds without a hit are left out; they make up all but 4.9% or so of the library.

SMILES | tim23-1 inh | NALP3 yeast inh | tim10-1 inh | NALP1 inh | TIM10 inh | SKKanGAS inh | tim10-1 confirm | TIM10 conf
C#CCOCCOCCOCCNc1nc(N2CCN(C(=O)Cn3cc(CCCCN)nn3)CC2)nc(N2CCN(C(=O)Cn3cc(CCCN=C(N)N)nn3)CC2)n1 | 12.5 | 12.1 | -20.3 | · | 3.3 | · | · | ·
Cc1cc(C(=O)Nc2ccc(S(=O)(=O)N3CCCC3)cc2)cs1 | 43.8 | 14.1 | 43.8* | 13.2 | 55.8* | · | 40.1* | 36.1*
Cc1ccc(-c2cc(N)n(-c3ccccc3)n2)cc1 | 12.7 | 46.3 | 1.0 | 22.2 | 6.8 | 2.3 | · | ·
CCOc1ccc(-c2nc(CCl)cs2)cc1 | -1.7 | 28.1 | 13.3 | 6.1 | -8.3 | -9.5 | · | ·
COc1cccc(CN(C)C(=O)CCN(c2ccccc2)S(=O)(=O)c2ccc(C)cc2)c1OC | 26.1 | 25.2 | 17.2 | · | -4.1 | -4.8 | · | ·
CCc1cc(-c2n[nH]c(=S)n2Cc2ccccc2)cs1 | 38.9 | 23.2 | 42.0* | -24.1 | 44.4* | 3.4 | 18.8 | 41.3*
COc1ccc(/C=N/NC(=O)c2ccoc2C)cc1COc1c(C)cccc1C | 38.9 | 3.8 | 40.5* | -0.4 | 42.4* | 18.6 | 29.8* | 14.1
CCOc1ccc2c(c1)/C(=N/N1C(=O)c3ccccc3C1=O)C(=O)N2 | 16.2 | 11.8 | 17.2 | -7.5 | 22.7 | 0.2 | · | ·
OCCN1CCN(C2Cc3cc(Cl)ccc3Sc3ccc(Cl)cc32)CC1 (stereo not given) (tested in a mixture with another compound) | 19.6 | 24.9 | 48.5* | 26.9 | 43.5* | 10.8 | 35.5* | 0.9
Fc1ccc2[nH]c3c(c2c1)CN(C(=S)NCc1ccccc1)CC3 | 49.1 | 21.2 | 29.4 | 9.7 | 40.5* | 8.5 | · | 38.0*
O=[N+]([O-])c1ccc2c3n([n+]([O-])c2c1)CCN=C3c1ccc(Cl)cc1 | 12.5 | 17.8 | 9.2 | · | 5.2 | 20.7 | · | ·
CC1CCC2C(C1)c1sc(=O)[nH]c1SC2(C)C (stereo not given) | 23.6 | -23.3 | 51.2* | 37.3 | 41.2* | -1.8 | 40.6* | 41.0*
COc1cccc(/C=N/NC(N)=S)c1OCc1ccccc1Cl | 17.0 | 11.0 | 27.3 | 3.5 | 34.4 | -0.7 | · | ·
Cn1c(SCCOc2ccccc2Cl)nnc1-c1cccs1 | 38.8 | 38.7 | 50.8* | -3.4 | 51.2* | 4.6 | 39.9* | 51.4*
Cc1cc2nc(/C=C/c3nc4cc(C)c(C)cc4[nH]3)[nH]c2cc1C | · | · | · | 8.7 | · | -0.2 | · | ·
N#Cc1c(NC(=O)c2ccc(Cn3cc(Br)cn3)o2)sc2c1CCCCC2 | 41.3 | 14.0 | 32.4 | 5.8 | 35.5 | 41.5 | · | ·
COc1ccccc1N1CCN(C(=O)c2sc3nc(-c4ccc(F)cc4)cn3c2C)CC1 | 43.0 | 22.9 | 66.3* | 43.4 | 40.0 | 41.1 | 57.8* | 50.6*
Cc1noc(C)c1CC(=O)Nc1ccc2c(c1)OCO2 | -17.2 | 24.8 | -19.8 | · | 9.5 | · | · | ·
CC1(CC(=O)N/N=C/c2ccc(OCc3ccc(Cl)cc3Cl)cc2)OCCCO1 | 42.0 | 13.9 | 63.3* | 15.9 | 49.2* | 12.4 | 41.1* | 1.9
O=C(NCc1ccccc1F)c1cccs1 | -0.3 | 15.7 | 8.4 | · | -29.1 | 0.8 | · | ·
Cc1c(C(=O)OC/C(O)=C(\C#N)c2nc3ccccc3[nH]2)oc2ccc(Br)cc12 | -6.4 | -3.1 | -4.0 | · | -4.0 | 18.5 | · | ·
Cc1ccc(NC(=O)COC(=O)c2ccc3c(c2)C(=O)N(CCc2ccccc2)C3=O)c(C)c1 | -27.0 | -1.9 | 0.9 | 3.6 | 41.3* | -3.8 | · | -17.6
C[C@H](CO)N1C[C@H](C)[C@@H](CN(C)C(=O)Nc2ccc3c(c2)OCO3)Oc2ccc(NS(=O)(=O)c3ccccc3)cc2C1=O | 3.1 | 11.8 | -7.1 | · | 0.2 | · | · | ·
Cc1ccc(O)c(-c2cc3ccccc3[nH]2)c1 | 7.7 | -2.1 | 52.7* | · | 45.9* | 7.3 | 39.9* | 46.6*
Cc1cc([N+](=O)[O-])ccc1-c1ccc(C2Nc3ccccc3C(=O)N2O)o1 (stereo not given) | 42.4 | 8.8 | 52.9* | 6.1 | 41.3* | -4.1 | 35.8* | 19.8
SMILES | tim23-1 inh | NALP3 yeast inh | tim10-1 inh | NALP1 inh | TIM10 inh | SKKanGAS inh | tim10-1 confirm | TIM10 conf
CC(c1ccc(F)cc1)n1c(-c2ccc3ccccc3n2)n[nH]c1=S (stereo not given) | 48.8 | 16.5 | 5.7 | -0.7 | 45.6* | -1.6 | · | 23.1
COc1ccc(-c2cn[nH]c2-c2ccc(OCc3ccc([N+](=O)[O-])cc3)cc2O)cc1 | 27.7 | 16.3 | 46.9* | 20.5 | 41.7* | 16.0 | 12.3 | -5.6
C=CCNc1nnc(SC2CC(=O)N(c3ccc(OC)cc3)C2=O)s1 (stereo not given) | 37.1 | 15.2 | 67.2* | -6.6 | 40.2* | 0.3 | 61.0* | 45.8*
CCn1ncc(Br)c1C(=O)Nc1ccc(-c2ccno2)cc1 | 40.3 | 32.6 | 39.0 | -0.1 | 21.5 | 0.2 | · | ·
Cc1ccc(CC(=O)O/N=C(\N)Cc2ccc([N+](=O)[O-])cc2)cc1 | 44.4 | 33.4 | 73.2* | 18.7 | 60.0* | -1.6 | 77.3* | 62.7*
O=C(NC1CCCCC1)[C@H](CSCc1ccccc1)N1Cc2ccccc2C1=O | 11.9 | 12.7 | 24.0 | 23.9 | 8.6 | 6.2 | · | ·
O=C(CN1CCN(c2ccc(O)cc2)CC1)Nc1ccc(S(=O)(=O)N2CCCC2)cc1 | -2.7 | 6.8 | -6.0 | · | -7.1 | · | · | ·
Cc1cc(C)c(C(=O)N(C)C2CCCN(Cc3ccccc3F)C2)o1 (stereo not given) | -7.2 | 3.0 | 6.1 | 26.3 | 12.1 | -0.9 | · | ·
O=C(Cc1ccc(Br)cc1)NCCc1ccc(Cl)cc1Cl | 17.7 | 21.3 | 9.6 | 43.0 | 12.0 | -3.8 | · | ·
CCS(=O)(=O)c1ccc2oc(SCC(=O)c3c(N)n(C4CC4)c(=O)[nH]c3=O)nc2c1 | -7.0 | 9.7 | -1.7 | · | -8.6 | · | · | ·
Cc1ccc(S(=O)(=O)Nc2ccc(C(=O)NCCCn3ccnc3)cc2)cc1[N+](=O)[O-] | 6.5 | 7.1 | 7.5 | · | 8.3 | · | · | ·
CN1CCc2c(C#N)c(N3CCCCC3)nc(NCc3ccccc3)c2C1 | 25.0 | 1.7 | 48.3* | 6.7 | 43.0* | 9.8 | 31.9* | 16.8
CCOC(=O)C1CCCN(C(=O)c2ccc(-c3ccc([N+](=O)[O-])cc3)o2)C1 (stereo not given) | 46.1 | 9.0 | 57.9* | · | 45.8* | -8.4 | 66.3* | 57.6*
Cc1ccc2[nH]c(O)c(N=O)c2c1 | -2.7 | -9.3 | -5.0 | 36.9 | -6.2 | 12.9 | · | ·

Bioassay records from PubChem.
